Assay results published in PubChem BioAssay AID1508600 (Functional Genomics Laboratory (NCATS/FGL), 2020).
Screen size: about 53,000 sequences; about 3,700 (7%) were called active. This excerpt belongs to a sample that is enriched for actives. A number with no mark means an inactive call.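 How the source made its calls: active means gene knockdowns whose robust z-score for IL-1 alpha signal is at least 2 or at most -2, so actives lie on both sides; inactive means the rest.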

Assay: Components of the Cytosolic LPS Sensing Pathway: Gene Identification via Genome-wide siRNA Screen;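 further: robust z of the log signal after scaling to non-targeting control siRNA wells of the plate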
Conditions: RAW264.7 macrophages, IL-1a HTRF, actives lie on both sides, screened at 100 nM (by protocol), cells primed 5 h with Pam3CSK4 first
Outline: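 Cells (RAW264.7, 1×10^4 per well) were transfected with siRNA at 100 nM and cultured 48h at 37 degrees C. Pam3CSK4 was added for 5 hours; LipidA transfection followed for 24 hour. IL-1a was then measured by HTRF.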
For GAUUUCAAGAUCCAGACUCTT against Riiad1, the z-score was -0.435.
In the case of CCCGUCACCACUUAACAUGTT against Rasal2, the z-score was 0.699.
GGAAAUUUGCCGGCCAAAUTT against Fam83a showed a z-score of 0.557.
Work on GGCAUUAAAGACCUGUUAATT against Kpnb1 yielded a z-score of -0.887.
In the case of GGUACAGACCUUUGAAAUATT against Apobec2, the z-score was -0.125.
For CCACCAAUGAUUUGAUGCATT against Gpr75, the z-score was -0.0162.
For CUGAUCCUUCAAUUAACAUTT against Olfr202, the z-score was 0.0318.
For GGAAAUGUCAUGACCUUGATT against Tnfaip6, the z-score was -1.89.
For GCCACAUCGUAGACAAGUATT against Zfp41, the z-score was -2.71 (active).
For GGACCUAGUGCGUUCCAAATT against H1f7, the z-score was 2.92 (active).
With GGAUGAAAAAUCAGUACUUTT against Aadac the z-score was -2.02 (active).
For GCAUAGCCACAAGGUUAAUTT against Nat8f4, the z-score was 0.35.
In the case of GGUGUGUUCAGGAGUUGAUTT against Col12a1, the z-score was 0.505.
For GGAUUUUACAGUUUUUGGATT against Pccb, the z-score was 1.01.
GGCUCUUCUCUCGUCCUUGTT against Nif3l1 gave a z-score of 0.213.
With GGUUUUUCUAACUUUGGUCTT against Cdcp2 the z-score was -0.0176.
For GCAUUUAUAUGAGAUGCAGTT against Fam210a, the z-score was 0.108.
For GGAAGGAAGGAAUAAAACUTT against Fitm2, the z-score was -0.981.
Work on CGGUAUCUUGGUCAACCUGTT against Naaa yielded a z-score of 0.955.
Sequence “GCUCUUUCUAGCUUAUGAUTT against Chmp1b” has a z-score of -0.464.
For CGCAAGCCUGACAUACUGCTT against Etv3, the z-score was 0.382.
With GGUCAUUCGCUUCGAAAAGTT against C1qb the z-score was -2.05 (active).
For GGAAACAAGGAUAUUCUUUTT against Fanca, the z-score was 0.859.
GGAGAAAGCUCAGCAUACATT against Usp3 gave a z-score of -0.484.
With “GCCAGGAUCCAUCAAUUCCTT against Olfr376” the z-score was -1.84.
Work on GGUACUGGAAGAGGAGGUATT against Ppil3 yielded a z-score of -0.507.
In the case of GGAUUACAGGCAUUUGGUUTT against Hmgn1, the z-score was 3.01 (active).
For GCAGAUCACUGGAGUAAACTT against Spz1, the z-score was -0.381.
Work on CGGAAAAUUUGUUCCUGACTT against Rbm12b2 yielded a z-score of 1.44.
CCUCAACCGGCAGUUCUUGTT against Uba2 gave a z-score of -0.574.
Sequence GCGUGCUGGUUUUCUGAUUTT against Sbno2 has a z-score of 0.333.
GGAUCCUCUGGUAAAGGGATT against Gng11 showed a z-score of -1.75.
With GGGACACGAUGAGGAGUCATT against Cfap410 the z-score was -2.21 (active).
Work on GGAAUUGUCAGGUCUUGAATT against Tmem174 yielded a z-score of -0.311.
GCUCUGAACUCAAUAAUAATT against Atg7 gave a z-score of -0.875.
GCUCUUGGUCCGUCUUCAGTT against 6030452D12Rik showed a z-score of -1.76.
GGAGAUUGGGAUCAAAGCCTT against Mthfd1 gave a z-score of -1.56.
For GCUGUUCAUAUAUCUUGCUTT against Olfr1386, the z-score was 1.17.
With GGCUUACUUGAAGCAUUUATT against Plcb4 the z-score was 2.13 (active).
For CGCUGUGCUGAGCUUACUUTT against D17H6S53E, the z-score was -2.36 (active).
In the case of GCCUAUCGUCCAGAUUAUCTT against Senp1, the z-score was 0.919.
With CCUGUGCCUCGUUUUAUUUTT against Fam161a the z-score was 0.807.
For GGUUCCUGGGAACCUAAGUTT against Med25, the z-score was 2.02 (active).
For GAGAAACAACAAUUUGGGATT against Gm20815, the z-score was 2.07 (active).
GCAUCAUUUUAACACUUCUTT against Tubd1 gave a z-score of -0.0435.
In the case of GGUGUUAGCGAAAUGCUCATT against Prl7b1, the z-score was -0.875.
“GCUAUUAGGAAAUGAAAGATT against Ncald” showed a z-score of 0.384.
With GGUAUUGAGUAUCUUAGGUTT against Atf7 the z-score was -0.543.
With GGUGGACAAGGCAAUACAGTT against Mmp20 the z-score was 4.46 (active).
Sequence GGCUAUUUAUAAGUCCAGUTT against Uso1 has a z-score of -0.307.
Work on GGUCUAUCAGAUCAUCAAATT against Pde8a yielded a z-score of 0.584.
GGAGAAGCUAAGAAACGAGTT against Acyp2 gave a z-score of -0.696.
In the case of GGUUGUUUUGGAAUUGAUATT against Smu1, the z-score was -2.82 (active).
For GGCUGGUAAUUCACUUAAUTT against Kcnk2, the z-score was -2.54 (active).
Work on GGCUGUAGUUGGCUAACACTT against Slc25a28 yielded a z-score of -0.103.
Sequence GCAGGUGAAAAGCAAUCCUTT against Prss27 has a z-score of 1.03.
CCUUCUGUAGUUGGAAUCATT against Them5 showed a z-score of 1.41.
For GGGAAGGAUGACCUAACAATT against Gpatch4, the z-score was -0.839.
GGGAAUCCUAGACAUGCUGTT against Nphp4 showed a z-score of -1.91.
Sequence “GGUGCUUAAUUCCUGUCCCTT against Ggn” has a z-score of -0.855.
CGGUAAACAUCAGUAAUGATT against Drd5 gave a z-score of 0.0608.
For GGAAAAAGCUGUGAUACUUTT against Hspbap1, the z-score was -0.895.
With GGAUCUUGAAGAUAAGAGCTT against 1810009A15Rik the z-score was -0.599.
Sequence GGAGGAAAAGGCAAUCGUUTT against Mtg2 has a z-score of 0.359.
Sequence GGCUAUUGAGCUCUUUGUCTT against Qpctl has a z-score of -0.661.
Work on GCCUAUACAACCCUAUUGUTT against Kazn yielded a z-score of -0.879.
Work on GGACAAAUUCUACAUCAGCTT against Adam8 yielded a z-score of 0.0533.
CCGCCGAUCUACUAGUGGUTT against Slc6a2 showed a z-score of 0.46.
With CCAACUCGUGAUUCUAGACTT against Tmed10 the z-score was 1.27.
Work on GGCCAAACAACUGGUGAAGTT against Nelfe yielded a z-score of -0.832.
With GCCUUCCUCCGUUAAUCCATT against Kank2 the z-score was 0.844.
For GGCUCAAAUACAGGAAAUUTT against Tmem45b, the z-score was 0.498.
Sequence GGUGGCCCAGUCUAAAGAATT against R74862 has a z-score of 0.872.
Sequence GGGAAGCACAAGGUUUAGUTT against Brca1 has a z-score of 0.531.
For GGCAGUUGUGAACUUUCUCTT against Telo2, the z-score was 0.243.
Sequence “GGAUUUUGCUCAGACGACATT against Taf1a” has a z-score of 0.291.
GGGAAUCAUUAAAUAGGAUTT against Arhgap26 gave a z-score of -0.163.
In the case of CGGCACCUAUGAGUCUUACTT against Cyp4x1, the z-score was 2.13 (active).
Work on GCCUGCACUGUUGAACUAGTT against Tomm40l yielded a z-score of -1.09.
In the case of GCUAGCCAGUGCAUUCACATT against Srp68, the z-score was -2.96 (active).
CGGAGUCAUACUUUUUCGATT against Trim12c showed a z-score of 0.0182.
In the case of GGUAUGAUGAACAGUCCAGTT against Ep300, the z-score was -2.35 (active).
Work on GGAGAUACAGGAUAUUAUUTT against Nme5 yielded a z-score of -0.0528.
With GGCACACACAUCAAAAGGATT against A530021J07Rik the z-score was -2.63 (active).
With GGCUGCUAAUUGGAUUUUUTT against Ccnj the z-score was -0.936.
GGAGAUUGACCUGGUCAACTT against Cav1 showed a z-score of 1.44.
Sequence GGAUUCUAGGAGAGAAUCATT against Cplx3 has a z-score of 0.897.
GGAAAACUCAAAGUGCUGATT against Paqr7 showed a z-score of 0.512.
With GGUCAGAAGGUGUGUUAUATT against Rad52 the z-score was 0.338.
Sequence CCUCCCUAAUGGUCCAUUATT against Cyp2j13 has a z-score of -0.517.
GGUAACCUAGUGUAAGUUUTT against Atg2b showed a z-score of -0.0782.
GGAAGAAUCUGAUUCGUAATT against Snapc5 showed a z-score of -1.28.
Sequence GGGAUCAAUUUUGAAGAAUTT against Jmjd4 has a z-score of -0.398.
For GGAUUUUUGAUGAUGUGUCTT against Arfgap1, the z-score was -0.795.
“GGAUAAGAGAAAAACAGAATT against Ect2” gave a z-score of 0.141.
For GGUUGGCACAACUGUGUACTT against Cr2, the z-score was -0.0754.
Work on CCUUAAUCCAAACAAGUCUTT against Ncl yielded a z-score of 1.08.
For GGACCAUGUUAGAGCAUGCTT against Traf2, the z-score was -2.36 (active).
Work on GGUGUUCAACUCCACUAUGTT against Nhlrc1 yielded a z-score of 0.511.
For GGGAAAUGACCUUCAUUGGTT against Rbl2, the z-score was 1.05.
For GGAGAUUGGUGUUAGUAACTT against Sp7, the z-score was -0.198.
With GCCAACGAAAAAUGACCUCTT against Wnt2 the z-score was -0.046.
For CCAUGCUGAUUGCUCCGACTT against Cass4, the z-score was 1.46.
Work on GGCUAUCUCGUAUUCUGAUTT against Olfr985 yielded a z-score of -1.62.
With GGAUGGGAAGGUGAUUGUCTT against Gnb5 the z-score was 1.
Work on GGGUGACCUUUCCAGAUGATT against Cldn13 yielded a z-score of -0.846.
Work on GGACCCAAUAAAACUUCCGTT against Ttc36 yielded a z-score of 1.13.
